Reference: the GenesisPotency data set
Hit rate of the full screen: of about 290,000 compounds, about 3,000 (1%) were called active. Cut-off read from the data, not from the text of the source: active = inhibition mostly above about 36% (no sharp cut-off); inactive = mostly below about 34%. The entries come from a sample that favours actives as a whole.

Target: T1, Nucleotide-binding oligomerization domain-containing protein 1, Homo sapiens (UniProt Q9Y239)
T1 sequence (whole entry): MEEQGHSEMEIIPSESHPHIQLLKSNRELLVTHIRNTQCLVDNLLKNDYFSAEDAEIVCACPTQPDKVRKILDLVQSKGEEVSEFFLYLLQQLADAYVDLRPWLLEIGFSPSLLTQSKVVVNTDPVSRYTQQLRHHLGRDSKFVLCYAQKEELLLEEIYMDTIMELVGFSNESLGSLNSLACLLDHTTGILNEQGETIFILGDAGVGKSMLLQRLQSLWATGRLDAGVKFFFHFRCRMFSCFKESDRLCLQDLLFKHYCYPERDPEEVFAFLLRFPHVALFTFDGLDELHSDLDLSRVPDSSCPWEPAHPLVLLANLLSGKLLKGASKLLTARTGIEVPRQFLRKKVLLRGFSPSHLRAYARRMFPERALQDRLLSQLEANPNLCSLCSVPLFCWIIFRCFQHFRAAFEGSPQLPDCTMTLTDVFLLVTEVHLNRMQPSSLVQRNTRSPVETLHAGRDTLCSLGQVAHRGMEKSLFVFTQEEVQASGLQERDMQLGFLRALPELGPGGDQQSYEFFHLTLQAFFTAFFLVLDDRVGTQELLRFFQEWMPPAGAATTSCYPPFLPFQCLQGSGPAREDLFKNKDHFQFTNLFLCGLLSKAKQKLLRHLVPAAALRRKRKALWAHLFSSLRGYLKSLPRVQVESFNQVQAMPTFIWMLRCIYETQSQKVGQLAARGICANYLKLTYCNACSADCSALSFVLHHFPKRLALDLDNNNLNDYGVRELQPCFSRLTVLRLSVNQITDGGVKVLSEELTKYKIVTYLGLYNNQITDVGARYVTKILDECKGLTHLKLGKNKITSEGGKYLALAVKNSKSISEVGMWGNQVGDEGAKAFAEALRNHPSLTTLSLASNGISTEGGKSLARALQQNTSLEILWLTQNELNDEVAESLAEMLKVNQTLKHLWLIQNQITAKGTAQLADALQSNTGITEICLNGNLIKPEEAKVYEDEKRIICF
Assay: inhibition of NOD1-driven NF-kB reporter – cell-based, luminescence, uHTS, primary screen (AID 1578)

**Q.** For `Br.CCCCCCCCCn1c2c(c(=N)c3c1CCC3)CCCC2`, which outcome is on record?
**A.** active

**Q.** For `Cc1ccc(OCC(=O)c2cc(C)n(Cc3cccs3)c2C)c([N+](=O)[O-])n1`, which outcome is on record?
**A.** active

**Q.** `CC(C)c1noc2ncc(C(=O)c3cc(Cl)cc(Cl)c3O)cc12` was tested. Which outcome did it give?
**A.** active

**Q.** `COCC1CCCN(C(=O)c2cc(COc3ccc4ncccc4c3)on2)C1` (configuration not stated) was tested. Which outcome did it give?
**A.** active

**Q.** For `CC(=O)c1c(C)n(-c2ccccc2)c2ccc(O)cc12`, which outcome is on record?
**A.** active

**Q.** Which outcome does the source give for `COc1ccc(CCNC(=O)C(C)n2nc(C)c3c(C)n(-c4ccc(C)cc4)nc3c2=O)c(OC)c1` (configuration not stated) here?
**A.** active

**Q.** How did the outcome turn out when `COc1ccc(S(=O)(=O)Nc2ccccc2C(=O)Nc2nc(-c3ccc(F)cc3)cs2)cc1OC` was run?
**A.** active

**Q.** For `COc1ccc(-c2c[n+]3c(n2-c2ccc(C)cc2)CCCCC3)cc1.[Br-]`, which outcome is on record?
**A.** active

**Q.** How did the outcome turn out when `Cc1ccc(S(=O)(=O)N2CCN(c3ncnc4sccc34)CC2)cc1` was run?
**A.** active

**Q.** How did the outcome turn out when `COc1cc(NC(=O)c2ccccc2NS(=O)(=O)c2ccc(Cl)s2)cc(OC)c1` was run?
**A.** active

**Q.** How did the outcome turn out when `O=C(NC1CCCC1)c1sc(=S)n2c1[nH]c(=O)c1ccccc12` was run?
**A.** active

**Q.** With `CCc1ccc(N(CC)c2ncnc3nc[nH]c23)cc1` as the compound, how does the outcome read?
**A.** active

**Q.** For `Cc1[nH]c(=O)c(C(=O)/C=C/c2ccccc2F)c2c1CCCC2`, which outcome is on record?
**A.** active

**Q.** With `CCOc1ccc(S(=O)(=O)Nc2cnc3ccccc3c2)cc1` as the compound, how does the outcome read?
**A.** active

**Q.** How did the outcome turn out when `COc1ccc(-c2cc(=O)oc3c(C)c(OC(=O)c4cccs4)ccc23)cc1` was run?
**A.** active

**Q.** `O=C(Nc1ccc2nc3n(c(=O)c2c1)CCCCC3)c1c(F)ccc([N+](=O)[O-])c1F` was tested. Which outcome did it give?
**A.** active

**Q.** How did the outcome turn out when `CC1=C(CO)C(=O)OC([C@@H](C)C2CC[C@H]3C4C[C@H]5O[C@]56[C@@H](O)C=CC(=O)[C@]6(C)C4CC[C@]23C)C1` (some centres not stated) was run?
**A.** active

**Q.** `CC1(C)N=C(N)N=C(N)N1c1ccc(OCCCOc2ccccc2)c(Cl)c1.CCS(=O)(=O)O` was tested. Which outcome did it give?
**A.** active

**Q.** For `CN(Cc1ccccc1)C1=CC(=[N+]2CCCCC2)CC(C)(C)C1.[I-]`, which outcome is on record?
**A.** active

**Q.** With `NC(=O)c1sc2nc3c(c(-c4ccco4)c2c1N)CCCC3` as the compound, how does the outcome read?
**A.** active

**Q.** Which outcome does the source give for `O=C(Sc1cccc2cccnc12)c1ccccc1Br` here?
**A.** active

**Q.** For `O=C(Nc1nc(-c2ccccc2)cs1)C1CCCN(S(=O)(=O)c2ccccc2)C1` (configuration not stated), which outcome is on record?
**A.** active

**Q.** How did the outcome turn out when `Cc1ccc(NC(=O)c2ccccc2NS(=O)(=O)c2ccc(F)cc2)cc1S(=O)(=O)N1CCCCC1` was run?
**A.** active

**Q.** Which outcome does the source give for `O=[N+]([O-])c1cccc(NC(=S)Nc2nc(-c3ccc(Cl)cc3Cl)cs2)c1` here?
**A.** active

**Q.** How did the outcome turn out when `COc1ccc(CCNc2ncnc3sccc23)cc1OC` was run?
**A.** active

**Q.** With `C=CCSc1nsc(NC(=O)Nc2cccc(C(C)=O)c2)n1` as the compound, how does the outcome read?
**A.** active

**Q.** `O=[N+]([O-])c1cc([N+](=O)[O-])c2oc(-c3ccccc3)c(Br)c2c1O` was tested. Which outcome did it give?
**A.** active

**Q.** Which outcome does the source give for `COc1cccc(C(=O)/C=C/Nc2ccc(S(=O)(=O)Nc3cccc(C(C)=O)c3)cc2)c1` here?
**A.** active

**Q.** For `O=C(CCl)N(Cc1cc(=O)[nH]c2ccccc12)c1ccccc1`, which outcome is on record?
**A.** active

**Q.** How did the outcome turn out when `O=C(Nc1ccc(Cl)c(S(=O)(=O)N2CCOCC2)c1)c1ccc(OCC2CCCO2)cc1` (configuration not stated) was run?
**A.** active

**Q.** Which outcome does the source give for `COc1cc(NC(=O)COc2cc(O)c3c(c2)OC(C)(C)CC3=O)cc(OC)c1OC` here?
**A.** active

**Q.** How did the outcome turn out when `O=C(Nc1nc(-c2ccccc2)cs1)c1ccccc1NS(=O)(=O)c1ccc(F)cc1` was run?
**A.** active

**Q.** `Cc1ccc(S(=O)(=O)Nc2cccc3cccnc23)c([N+](=O)[O-])c1` was tested. Which outcome did it give?
**A.** active

**Q.** Which outcome does the source give for `COc1nc(Nc2nc3ccccc3c(=O)[nH]2)nc2ccc(C)cc12` here?
**A.** active

**Q.** How did the outcome turn out when `Cc1sc2ncnc(Sc3nnnn3-c3ccccc3)c2c1C` was run?
**A.** active

**Q.** How did the outcome turn out when `O=C(COc1ccc2c(-c3ccccc3)cc(=O)oc2c1)Nc1ccc(CCO)cc1` was run?
**A.** active

**Q.** With `COc1ccc(OC)c(Nc2nc(N)nc(CCl)n2)c1` as the compound, how does the outcome read?
**A.** active

**Q.** For `N#CC(c1cccc(Cl)c1)c1ccc2c(C(F)(F)F)cc(C(F)(F)F)nc2n1` (configuration not stated), which outcome is on record?
**A.** active

**Q.** `c1ccc(C2=Nn3c(nnc3-c3ccncc3)SC2)cc1` was tested. Which outcome did it give?
**A.** active

**Q.** Which outcome does the source give for `S=c1[nH]nc(C2CCCCC2)n1/N=C/c1ccncc1` here?
**A.** active

**Q.** With `O=c1cc(CSc2ccc(Cl)cc2)nc(-c2ccccn2)[nH]1` as the compound, how does the outcome read?
**A.** active

**Q.** With `CCCc1nnc(NC(=O)c2nc(S(=O)(=O)Cc3cccc(C)c3)ncc2Cl)s1` as the compound, how does the outcome read?
**A.** active

**Q.** `O=c1c2c(nc3c(-c4ccc(Cl)cc4)c[nH]n13)CCC2` was tested. Which outcome did it give?
**A.** active

**Q.** `N#CCCS(=O)(=O)c1nnnn1-c1ccccc1` was tested. Which outcome did it give?
**A.** active

**Q.** With `CN(C)S(=O)(=O)c1cccc(NC(=O)c2ccc(COc3ccccc3)cc2)c1` as the compound, how does the outcome read?
**A.** active

**Q.** With `CNC(=O)COC(=O)c1ccccc1C(=O)c1ccc(Cl)c([N+](=O)[O-])c1` as the compound, how does the outcome read?
**A.** active

**Q.** How did the outcome turn out when `COc1ccc(-n2c(C)c(C(C)=O)c3cc(OC(C)=O)ccc32)cc1` was run?
**A.** active

**Q.** With `Cc1ccc(C(=O)CN2C(=O)c3ccccc3S2(=O)=O)cc1` as the compound, how does the outcome read?
**A.** active

**Q.** For `N#CC(C#N)=C(Nc1ccc(F)cc1)SCc1cccc(F)c1`, which outcome is on record?
**A.** active

**Q.** For `Cc1ccc2nc(NC(=O)CSCC(=O)OCC(=O)c3ccc(Br)cc3)sc2c1`, which outcome is on record?
**A.** active

**Q.** `CCCCOC(=O)c1[nH]c2c(c1C)C(=O)CC(c1cc(OC)c(OC)c(OC)c1)C2` (configuration not stated) was tested. Which outcome did it give?
**A.** active

**Q.** How did the outcome turn out when `COC(=O)C1CCCCN1C(=O)c1cc(COc2cccc3cnccc23)on1` (configuration not stated) was run?
**A.** active

**Q.** `CCCCN(C)S(=O)(=O)c1ccc(C(=O)Nc2nnc(-c3cccs3)o2)cc1` was tested. Which outcome did it give?
**A.** active

**Q.** Which outcome does the source give for `O=[N+]([O-])c1ccccc1S(=O)(=O)Nc1cccc2cccnc12` here?
**A.** active

**Q.** Which outcome does the source give for `Cc1cc(Br)ccc1NC(=O)CNC(=O)Cn1ncc(Cl)c(Cl)c1=O` here?
**A.** active

**Q.** `O=C(Nc1nc(-c2ccccn2)cs1)c1cc(Cl)ccc1[N+](=O)[O-]` was tested. Which outcome did it give?
**A.** active

**Q.** With `C/C(=N\Nc1ncnc2sc(C)c(C)c12)c1ccccn1` as the compound, how does the outcome read?
**A.** active

**Q.** For `COc1ccc(-c2cc(C(F)(F)F)nc(S(=O)(=O)CCCC(=O)Nc3cccc(O)c3)n2)cc1OC`, which outcome is on record?
**A.** active

**Q.** Which outcome does the source give for `CCCCCc1cc(O)c2c(C)cc(=O)oc2c1` here?
**A.** active

**Q.** For `Cn1c(/C=C/c2ccc(Cl)cc2Cl)c([N+](=O)[O-])c(=O)n(C)c1=O`, which outcome is on record?
**A.** active

**Q.** For `Br.CCCCCCCCn1c2c(c(=N)c3ccccc31)CCC2`, which outcome is on record?
**A.** active

**Q.** `Cc1cc(C(=O)NC2CCCc3c2cnn3-c2ccc(C(C)(C)C)cc2)nn1C` (configuration not stated) was tested. Which outcome did it give?
**A.** active

**Q.** Which outcome does the source give for `CC(=O)c1c(C)[nH]c(C(=O)OCC(=O)Nc2ccc(C)cc2[N+](=O)[O-])c1C` here?
**A.** active

**Q.** How did the outcome turn out when `COc1ccc(-c2nnc(NC(=O)c3ccc(F)cc3)o2)cc1` was run?
**A.** active

**Q.** Which outcome does the source give for `COc1cccc(C(=O)Nc2ccc(Oc3cccc(C(F)(F)F)c3)nc2)c1` here?
**A.** active

**Q.** For `COCCn1c(=S)[nH]c2cc(C(=O)N3CCCC(C)C3)ccc2c1=O` (configuration not stated), which outcome is on record?
**A.** active

**Q.** How did the outcome turn out when `COc1ccccc1NS(=O)(=O)c1cccc(-n2c(O)c(C=Nc3ccccc3C(=O)O)c3ccccc3c2=O)c1` was run?
**A.** active
